Data on seven compounds can be found in PubChem BioAssay (NCATS).

The nature of test [1]: qHTS Assay for Lipid Storage Modulators (AID 1519; calls by dose curve; as to activity change, negative = inhibition: % is scaled to controls: 0 for no effect and ±100 for the full control effect). The following applies: Drosophila S3 cells, BODIPY lipid droplet/cell ratio, laser cytometry, cells loaded with oleic acid; for activity change, negative = inhibition: at 57.5 µM (top of the series). An outline of the steps: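 Cells seeded at 5,000 per well were treated with compounds over a concentration series and loaded with oleic acid (400 uM, as added). Lipid droplet fluorescence (488 nm excitation, 500-530 nm channel) was read by laser-scanning cytometry and normalized to 20 uM Triacsin C.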
Background: Quantitative high-throughput screening tests each substance at several concentrations.

For test [2], the target named is DNA repair nuclease/redox regulator APEX1 (Homo sapiens) (UniProt P27695). Nature of the test: qHTS Validation Assay for Inhibitors of the Human Apurinic/apyrimidinic Endonuclease 1 (APE1) (AID 1705;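 also: TAMRA fluorescence gain over two minutes as APE1 cuts a quenched THF abasic duplex; % is scaled to controls: 0 for no effect and ±100 for the full control effect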). The note with it: purified APE1 endonuclease activity, fluorescence, titration; series mostly up to 57.1 µM. Put shortly: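 Read-out: TAMRA fluorescence (525 nm ex, 598 nm em) from cleavage of a quenched THF abasic-site duplex, 50 nM final; activity taken as intensity change between third and first of three reads 60 s apart.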
Sequence of DNA repair nuclease/redox regulator APEX1 (Homo sapiens) (P27695 whole entry, looked up): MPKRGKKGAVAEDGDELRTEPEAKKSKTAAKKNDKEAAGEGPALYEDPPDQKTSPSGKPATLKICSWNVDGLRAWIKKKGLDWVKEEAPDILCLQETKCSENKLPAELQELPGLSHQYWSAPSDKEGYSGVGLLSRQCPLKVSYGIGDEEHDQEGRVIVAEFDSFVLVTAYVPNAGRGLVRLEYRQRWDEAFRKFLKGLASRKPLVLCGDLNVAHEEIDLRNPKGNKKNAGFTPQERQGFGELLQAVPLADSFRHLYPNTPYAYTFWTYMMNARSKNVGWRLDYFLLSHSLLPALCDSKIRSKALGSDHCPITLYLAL

Test [3] can be described thus: Counterscreen for APE1 Inhibitors: Fluorescent Dye Displacement Validation Assay (AID 1707).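 Also: plate controls were ThO with dsDNA and no compound for no effect and ThO without dsDNA for full effect.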 The note with it: fluorescent dye displacement from DNA; series mostly up to 57.1 µM. An outline of the steps: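 Reaction mixture of 250 nM Thiazole Orange and 50 nM double-stranded abasic-site DNA was dispensed, compounds were pin-transferred, and fluorescence was read at endpoint (480 nm ex, 540 nm em). Reduced fluorescence indicated dye displacement by DNA binding.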
For orientation: The purpose of a counterscreen is to sort out artefacts and off-target activity.

Test [4] concerns the target Endonuclease 4 (Escherichia coli (strain K12)) (UniProt P0A6C1). The test is described as follows: Counterscreen for APE1 Inhibitors: qHTS Validation Assay for Inhibitors of Endonuclease IV (AID 1708). Also: % is scaled to controls: 0 for no effect and ±100 for the full control effect. The note with it: E. coli endonuclease IV, DNA cleavage fluorescence; series mostly up to 57.1 µM. Put shortly:
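The reaction buffer contained 50 mM Tris-HCl pH 7.5, 50 mM NaCl, 2 mM MgCl2, 1 mM DTT and 0.01% Tween-20. Incision of a 50 nM fluorophore/quencher THF substrate by 2 nM enzyme was measured kinetically.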

The nature of test [5]: qHTS for differential inhibitors of proliferation of Plasmodium falciparum line 7G8 (AID 1815).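 Also: parasite growth measured after three days of incubation.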 Also: potency is read from the fitted curve at half-maximal effect.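 As to activity change, negative = inhibition: plate controls were vehicle wells for no effect and reference inhibitor wells for full effect.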 The note with it: Plasmodium falciparum 7G8 proliferation inhibition; series mostly up to 28.7 µM.
Test [6] can be described thus: qHTS for differential inhibitors of proliferation of Plasmodium falciparum line GB4 (AID 1816).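 Also: parasite growth measured after 72 h incubation.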 Also: potency is read from the fitted curve at half-maximal effect.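 As to activity change, negative = inhibition: 0% = vehicle DMSO and -100% = reference inhibitor.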 The note with it: Potency: Plasmodium falciparum GB4 proliferation inhibition; series mostly up to 28.7 µM.
A short description of test [7]: qHTS for differential inhibitors of proliferation of Plasmodium falciparum line 3D7 (AID 1876). Also: potency is read from the fitted curve at half-maximal effect. The note with it: P. falciparum 3D7 proliferation inhibition; series mostly up to 28.7 µM.
A short description of test [8]: qHTS for differential inhibitors of proliferation of Plasmodium falciparum line D10 (AID 1877).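 Also: parasites grown with compound for 72 h before DNA staining.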 Also: potency is read from the fitted curve at half-maximal effect.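 As to activity change, negative = inhibition: plate controls were vehicle wells for no effect and reference inhibitor wells for full effect.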 The note with it: series mostly up to 28.7 µM.
Test [9] is described as follows: qHTS for differential inhibitors of proliferation of Plasmodium falciparum line Dd2 (AID 1882). Also: nearly all actives have a fitted effect of over 65% in size. Also: potency is read from the fitted curve at half-maximal effect.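 As to activity change, negative = inhibition: compound exposure of 72 h on infected erythrocytes; plate controls were DMSO vehicle for no effect and 0.29 µM artemisinin for full effect.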 The following applies: Potency: Plasmodium falciparum Dd2 proliferation inhibition; series mostly up to 28.7 µM. Put shortly:
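RBC culture, 0.3% parasitemia / 2.5% Hct final; cpd added by pin tool in DMSO; 72 h, 37 C, 5% CO2; lysis buffer + SYBR Green I, o/n RT dark; FI 485/535; norm. to artemisinin 0.29 uM and DMSO.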

A short description of test [10]: qHTS for differential inhibitors of proliferation of Plasmodium falciparum line HB3 (AID 1886).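 Also: parasites grown with compound for 72 h before SYBR Green readout.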 Also: potency is read from the fitted curve at half-maximal effect.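 As to activity change, negative = inhibition: plate controls were vehicle for no effect and reference inhibitor for full effect.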 The following applies: Potency: Plasmodium falciparum HB3 proliferation inhibition; series mostly up to 28.7 µM.
Test [11] deals with Ferritin light chain (Equus caballus) (UniProt P02791). Nature of the test: qHTS Validation Assay for Identification of Novel General Anesthetics (AID 2323). Also: % is scaled to controls: 0 for no effect and ±100 for the full control effect. The following applies: horse apoferritin, anesthetic-site fluorescent probe displacement; series mostly up to 76.9 µM. An outline of the steps: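 10 uM horse-spleen apoferritin + 1-AMA (50% saturated, PBS); cpd pin-transferred, 10 min RT. Ex 380/Em 535 nm endpoint. Activity normalized between free 1-AMA and 1-AMA/apoferritin; 4-parameter Hill fit of concentration-response.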
Sequence of Ferritin light chain (Equus caballus) (P02791 2-175 limits assumed): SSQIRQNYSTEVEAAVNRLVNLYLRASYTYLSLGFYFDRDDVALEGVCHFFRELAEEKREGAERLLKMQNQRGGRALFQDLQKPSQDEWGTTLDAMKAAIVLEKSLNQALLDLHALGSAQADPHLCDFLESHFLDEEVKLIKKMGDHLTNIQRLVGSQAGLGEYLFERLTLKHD

The target of test [12] is ATP-dependent DNA helicase Q1 (Homo sapiens) (UniProt P46063). The test is described as follows: qHTS Validation Assay for Inhibitors of RecQ-Like Dna Helicase 1 (RECQ1) (AID 2353).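 Also: plate controls were DMSO vehicle for no effect and enzyme-free control for full effect.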 The following applies: recombinant RECQ1 helicase DNA unwinding assay; series mostly up to 25.6 µM. An outline of the steps:
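RECQ1T1 50 nM; forked duplex (20 bp + 30-nt ss tails) 200 nM, ATP 2 mM final; pH 8.0, 2 mM MgCl2, 2.5 ug/ml poly(dI-dC); 15 min compound preincubation; discontinuous kinetic read over 2 h at RT.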

Test [13] has as its target RecQ-like DNA helicase BLM (Homo sapiens) (UniProt P54132). The test is described as follows: qHTS Validation Assay for Inhibitors of Bloom's syndrome helicase (BLM) (AID 2364).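 Also: plate controls were DMSO vehicle for no effect and enzyme-free control for full effect.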 The note with it: BLM helicase DNA unwinding, fluorescence, in vitro; series mostly up to 57.1 µM. An outline of the steps: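 Forked 20-bp duplex substrate (200 nM, TAMRA/BHQ-2) plus 2 mM ATP added after 15 min compound preincubation with 50 nM enzyme, pH 8.0, poly(dI-dC) 2.5 ug/ml. Strand separation followed by fluorescence (525/598 nm) over 2 h, normalized to enzyme-free and DMSO controls.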

The nature of test [14]: Cytometric Cell-Based qHTS for Inhibitors of the mTORC1 Signaling Pathway in MEF (Tsc2-/-, p53-/-) Cells (AID 2660).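 Also: percent of cells above a phospho-rpS6 to PI ratio cutoff in each well; plate controls were DMSO for no effect and rapamycin for full effect.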 The note with it: mTORC1 pathway cytometry; series mostly up to 38.3 µM. An outline of the steps:
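Tsc2-/-, p53-/- MEFs (empty vector) exposed to compound 24 h at 37 C, fixed, stained with Alexa-488 anti-phospho-rpS6 Ser235/236 and propidium iodide. Acumen laser scanning; phospho-S6/PI ratio thresholded against 7.5 nM rapamycin, reported as % positive cells.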

Test [15] in a line: High Content Imaging Cell-Based qHTS for Inhibitors of the mTORC1 Signaling Pathway in MEF (Tsc2-/-, p53-/-) Cells (AID 2666).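 Also: percent of cells scored positive for phospho-rpS6 Ser235/236 immunostaining by imaging.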 The following applies: series mostly up to 38.3 µM. An outline of the steps: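 Tsc2-/-, p53-/- MEFs (empty-vector stable) grown in DMEM + 10% FBS were exposed to compounds for 24 hrs at 37 degree Celsius, fixed, and stained with Alexa-488 anti-phospho-rpS6 Ser235/236 plus Hoechst. Imaging gave the percentage of positive cells per well.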

Test [16] is described as follows: qHTS for differential inhibitors of proliferation of Plasmodium falciparum line W2 (AID 1883).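 Also: parasites grown with compound for 72 h before lysis and staining.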 Also: potency is read from the fitted curve at half-maximal effect.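 As to activity change, negative = inhibition: 0% = vehicle wells and -100% = control inhibitor wells.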 The note with it: Potency: Plasmodium falciparum W2 proliferation inhibition; series mostly up to 28.7 µM.
Test [17] in a line: qHTS Assay for Modulators of Human Peripheral Myelin Protein 22 (PMP22) Expression/Activity (AID 1967; active = well fitted curve in the direction sought with a large enough effect in the signal ratio; the % refers to the signal ratio;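 also: 0% = untreated cells and 100% end not stated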). The note with it: Cell-based PMP22 reporter, dual-color luciferase ratio, mouse Pmp22 promoter in mouse Schwann cells; series mostly up to 115 µM. An outline of the steps: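 Mouse MSC80 Schwann line, Pmp22 promoter–CBG68 reporter, EF-alpha–CBR internal control. 24h compound exposure, 37 °C/5% CO2, DMEM + 10% FBS. Readout: corrected green/red luminescence ratio, normalized to untreated cells; concentration-response curves fitted and classified.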

[18] abbreviates: measured here: cell count channel max response.
[19] abbreviates: measured here: lipid channel max response.

Values joined by “and” are separate entries in the source; they are usually repeats but may differ in a detail not shown here. Equal entries are not always repeated. Results filed as inconclusive are left out. Active and inactive are the calls of the source. Unless noted, calls follow the shape of the dose curve; as a rule, active = well fitted curve in the direction sought with a large enough effect; inconclusive = small, poorly fitted or top-dose-only effect, or another doubt; inactive = no such curve, though single readings can be large; an effect the other way counts as inactive or inconclusive.

Sequence of ATP-dependent DNA helicase Q1 (Homo sapiens) (P46063 whole entry, looked up): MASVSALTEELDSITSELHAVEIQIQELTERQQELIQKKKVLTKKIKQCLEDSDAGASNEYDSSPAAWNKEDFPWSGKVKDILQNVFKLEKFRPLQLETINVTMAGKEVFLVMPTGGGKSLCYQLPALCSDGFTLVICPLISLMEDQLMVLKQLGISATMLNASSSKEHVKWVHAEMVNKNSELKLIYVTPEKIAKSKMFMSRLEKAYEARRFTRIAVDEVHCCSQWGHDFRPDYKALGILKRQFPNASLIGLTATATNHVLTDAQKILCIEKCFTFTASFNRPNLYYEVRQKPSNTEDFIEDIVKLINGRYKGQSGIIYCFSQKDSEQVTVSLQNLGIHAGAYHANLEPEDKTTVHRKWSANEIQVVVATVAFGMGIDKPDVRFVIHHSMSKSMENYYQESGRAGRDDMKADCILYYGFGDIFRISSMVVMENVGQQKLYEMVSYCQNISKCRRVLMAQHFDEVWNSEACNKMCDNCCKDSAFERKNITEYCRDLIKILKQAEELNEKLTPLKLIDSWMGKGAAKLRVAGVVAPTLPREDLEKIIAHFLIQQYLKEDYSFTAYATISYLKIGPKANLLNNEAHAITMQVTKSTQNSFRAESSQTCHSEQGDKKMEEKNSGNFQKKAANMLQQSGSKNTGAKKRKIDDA
Sequence of RecQ-like DNA helicase BLM (Homo sapiens) (P54132 whole entry, looked up): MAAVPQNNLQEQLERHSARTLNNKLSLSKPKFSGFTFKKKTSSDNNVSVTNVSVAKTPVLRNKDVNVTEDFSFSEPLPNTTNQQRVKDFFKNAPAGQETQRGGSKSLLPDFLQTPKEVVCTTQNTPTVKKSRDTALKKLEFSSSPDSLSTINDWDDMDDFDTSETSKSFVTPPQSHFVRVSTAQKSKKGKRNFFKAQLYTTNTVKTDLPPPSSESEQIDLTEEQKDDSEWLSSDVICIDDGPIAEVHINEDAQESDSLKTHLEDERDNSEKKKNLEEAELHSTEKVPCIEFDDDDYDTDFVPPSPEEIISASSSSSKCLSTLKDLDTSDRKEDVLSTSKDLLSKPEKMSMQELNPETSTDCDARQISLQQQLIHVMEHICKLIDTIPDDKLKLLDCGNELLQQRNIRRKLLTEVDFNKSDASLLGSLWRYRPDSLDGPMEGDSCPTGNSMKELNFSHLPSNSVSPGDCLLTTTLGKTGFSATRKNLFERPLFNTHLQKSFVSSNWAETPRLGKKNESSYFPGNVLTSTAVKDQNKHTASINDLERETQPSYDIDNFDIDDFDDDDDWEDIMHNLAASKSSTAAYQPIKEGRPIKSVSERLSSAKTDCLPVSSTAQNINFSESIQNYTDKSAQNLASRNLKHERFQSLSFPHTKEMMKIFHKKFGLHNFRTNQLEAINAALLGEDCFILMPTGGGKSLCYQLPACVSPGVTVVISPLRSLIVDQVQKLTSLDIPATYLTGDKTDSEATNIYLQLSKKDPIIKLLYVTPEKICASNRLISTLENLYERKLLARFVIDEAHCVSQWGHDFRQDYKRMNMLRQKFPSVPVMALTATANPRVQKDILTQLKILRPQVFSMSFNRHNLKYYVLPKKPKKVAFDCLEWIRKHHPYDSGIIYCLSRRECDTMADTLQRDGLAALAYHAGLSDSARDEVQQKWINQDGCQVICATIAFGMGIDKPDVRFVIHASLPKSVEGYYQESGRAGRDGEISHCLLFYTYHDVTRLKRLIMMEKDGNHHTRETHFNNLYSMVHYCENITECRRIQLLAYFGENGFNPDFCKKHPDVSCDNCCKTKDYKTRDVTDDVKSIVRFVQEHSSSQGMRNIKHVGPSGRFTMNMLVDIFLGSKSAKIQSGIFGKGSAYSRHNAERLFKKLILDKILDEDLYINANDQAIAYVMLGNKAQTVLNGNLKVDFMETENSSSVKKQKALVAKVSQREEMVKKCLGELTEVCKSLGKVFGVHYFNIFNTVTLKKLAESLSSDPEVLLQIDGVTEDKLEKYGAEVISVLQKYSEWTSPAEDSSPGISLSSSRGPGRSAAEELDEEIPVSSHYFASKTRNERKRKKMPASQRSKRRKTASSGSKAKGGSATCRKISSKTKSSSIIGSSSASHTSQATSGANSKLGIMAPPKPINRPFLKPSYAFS

`NC(=O)COc1c(F)cc(SCCNS(=O)(=O)c2ccccc2)cc1F`: the activity change, negative = inhibition in test [1] is -2.33% (inactive). Besides, the max response in test [1] (setting [18]) was 1.68%; in test [1] (setting [19]), -0.0137%. Also, the Potency result in test [2], in test [3], in test [4], in [5], in test [6] and in [7] was “inactive” each time. In addition, the Potency result in test [8], in test [9], in test [10], in [12], in [13] and in test [14] was “inactive” throughout. Also, in test [15], the Potency entry is “inactive”. Besides, the outcome in [11] was inactive.

Consider `CC(N)Cc1c[nH]c2ccc(O)cc12` (stereo unspecified), for which, in test [1], the activity change, negative = inhibition was -0.0169% (inactive). Also, the max response in test [1] (setting [18]) stood at 8.43%; in [1] (setting [19]), 9.94%. The Potency result in [2], in test [3], in test [4], in test [5], in [6] and in [7] was “inactive” each time. Moreover, the Potency entry in test [8], in test [9], in test [16], in [10], in [12] and in test [14] was “inactive” throughout. In test [15], the Potency entry is “inactive”. Also, the result in [17] and in [11] was inactive.

Turning to `COc1ccc(OC)c(C(O)C(C)N)c1` (stereo unspecified), in test [1], the activity change, negative = inhibition was 12.3% (inactive) and -2.22% (inactive). In addition, the max response in test [1] (setting [18]) was 8.8% and 28.9%; in test [1] (setting [19]), 25.1% and 26.8%. For the same compound, the Potency result in test [2], in test [3], in [4], in test [5], in test [6] and in [7] was “inactive” in each case. Moreover, the Potency entry in test [8], in [9], in [10], in test [12], in test [14] and in [15] was “inactive” each time. Moreover, the compound was classed as inactive in test [11].

Take `O=c1ccc2[nH]cc(C3=CCNCC3)c2[nH]1`: the activity change, negative = inhibition in test [1] was 9.75% (inactive). Moreover, the max response in test [1] (setting [18]) was determined as 9.34%; in test [1] (setting [19]) it was 20.6%.

Turning to `CC(C)CC(NP(=O)(O)O[C@@H]1O[C@@H](C)[C@H](O)[C@@H](O)[C@H]1O)C(=O)NC(Cc1c[nH]c2ccccc12)C(=O)O` (stereo partly specified), in test [1], the activity change, negative = inhibition was 3.22% (inactive). For the same compound, the results for the max response in test [1] (setting [18]) and in test [1] (setting [19]) were 23.5% and 29.8%, respectively. Moreover, the Potency result in test [2], in test [3], in test [4], in test [5], in [6] and in test [7] was “inactive” each time. The Potency result in [8], in test [9], in test [16], in test [10], in [12] and in test [13] was “inactive” throughout. For the same compound, the outcome in [17] and in test [11] was inactive.

Consider `CN1CC[C@@]2(C)c3cc(O)ccc3N(C)C12` (stereo partly specified), for which the activity change, negative = inhibition in test [1] is 0.587% (inactive). Besides, the max response in [1] (setting [18]) is -12.4%; in test [1] (setting [19]), -11.4%. Besides, the Potency entry in [2], in test [3], in test [4], in [12], in test [14] and in [15] was “inactive” in each case. Besides, the Potency in test [5] is 12.6 µM (active); in test [6], 11.2 µM (active); in [7] it was 11.2 µM (active); in [8] it was 14.1 µM (active); in test [9] it was 12.6 µM (active); in test [16], 12.6 µM (active). The Potency in [10] was 8.91 µM (active). Further, the compound was called inactive in [11].

As for `Cc1o[nH]c(=O)c1CC(N)C(=O)O` (stereo unspecified), in [1], the activity change, negative = inhibition was 0.836% (inactive). Besides, the max response is -21.1% in [1] (setting [18]) and -19% in test [1] (setting [19]). The Potency entry in [2], in test [3], in test [4], in [5], in test [6] and in test [7] was “inactive” throughout. The Potency entry in test [8], in test [9], in [16], in test [10], in [12] and in test [14] was “inactive” throughout. For the same compound, in test [15], the Potency result is “inactive”. Also, the result in test [17] and in [11] was inactive.
